# Experimental data: PubChem BioAssay
# The source made the active and inactive calls.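 How the source made its calls: active means visually confirmed hit in the image check and inhibition above 20%; inconclusive means visually confirmed hit but inhibition not above 20%; inactive means no visual hit in the image check.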
# Assay: endothelial E-selectin expression blockers – imaging, HUVEC, immunofluorescence, MLSMR starter and 10KST1 sets, primary screen (AID 487);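 on inhibition: signal is fraction of cell area covered by stained E-selectin grains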;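 on nuclei count: 100% = median nuclei count of all wells on the same plate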
# Settings: HUVEC TNFalpha-induced E-selectin immunofluorescence imaging, at 2 µM; inhibition: stronger effect = higher value; nuclei count: measured here: cell number, toxicity
Structure (SMILES),nuclei count [%],inhibition
CCOC(=O)c1c(-c2cccs2)csc1NC(=O)CCCC(=O)O,106,-22.1% (inactive)
Fc1ccc(-c2cnc[nH]2)cc1,109,-88.1% (inactive)
CCOC(=O)c1[nH]c2ccc(Br)cc2c1NC(=O)CNC,141,-29% (inactive)
COc1ccc(C2(CN(C(C)=O)C(C)=O)CCCC2)cc1OC,139,-28.3% (inactive)
COc1ccccc1C1C(C#N)=C(N)Oc2cc(C)n(Cc3ccccn3)c(=O)c21 (configuration not stated),122,-46.2% (inactive)
Cc1ccc(C(=O)/C=C/Nc2cccc(O)c2)cc1,115,-0.2% (inactive)
O=C(C1CC1(c1ccccc1)c1ccccc1)N1CCOCC1 (configuration not stated),150,-60.9% (inactive)
COC(=O)CNC(=O)c1c(C)cc(=O)oc1C,115,-34.9% (inactive)
COc1ccc(CCn2c(=N)c(C(=O)NCc3ccco3)cc3c(=O)n4ccccc4nc32)cc1,108,-63.3% (inactive)
Nc1nc(NC(=O)c2cccs2)nn1-c1ccccc1,140,28.5% (inactive)
Cc1c(O)c(CN2CCCC(C)C2)cc2c3c(c(=O)oc12)CCC3 (configuration not stated),136,30.2% (inactive)
COc1ccc(CCn2c(=N)c(C#N)cc3c(=O)n4ccccc4nc32)cc1,105,-65.9% (inactive)
Cn1c(SCC(=O)N2CCOCC2)nnc1-c1cccc(NC(=O)c2ccccc2F)c1,107,17.5% (inactive)
O=C(NC1CCS(=O)(=O)C1)c1c(NC(=O)C2COc3ccccc3O2)sc2c1CCCC2 (configuration not stated),143,-35.3% (inactive)
COC(=O)C(NC(C)=O)(Nc1nc2ccc(S(C)(=O)=O)cc2s1)C(F)(F)F (configuration not stated),97.4,-30.1% (inactive)
COc1ccc2c(c1)C1(C)CC(C)(C)N2C(=O)N1c1ccccc1 (configuration not stated),110,-32.4% (inactive)
CCCCCn1c2nc3ccccc3nc2c2c(=O)n(CC(C)C)cnc21,130,-73.9% (inactive)
Nc1nnnn1/N=C/c1ccccn1,142,-155% (inactive)
Cc1nnc2n(-c3ccccc3)c(=O)c3c4c(sc3n12)CCCC4,122,-54% (inactive)
CCc1nc2sc3c(c2c(=O)o1)CCCC3,130,-32.9% (inactive)

Structure (SMILES),nuclei count [%],inhibition
CCOC(=O)CNC(=O)Nc1ccccc1C(=O)OC,119,15.4% (inactive)
COc1ccc(C(=O)NCCCCCC(=O)O)cc1OC,119,-46.5% (inactive)
CCOC(=O)C1=C(CSc2nc(C)cc(C)c2C#N)OC(N)=C(C#N)C1c1cccs1 (configuration not stated),95,-103% (inactive)
COc1cc(NC(=O)NC(C)(C(F)(F)F)C(F)(F)F)cc(OC)c1OC,140,-50% (inactive)
COC(=O)C(NC(C)=O)(Nc1ccccn1)C(F)(F)F (configuration not stated),121,-61.1% (inactive)
CC1(C)CNC(=O)c2sc(N3CCOCC3)nc2C1,119,-112% (inactive)
CCOC(=O)c1ccc(CC2S/C(=C(\C#N)C(C)=O)NC2=O)cc1 (configuration not stated),145,-87.6% (inactive)
CC(=Nc1cccc(O)c1)c1sc2ccccc2c1O,123,-0.7% (inactive)
COc1cccc(N2C(=O)C(O)=C(C(C)=O)C2c2ccc(OC)c(OC)c2)c1 (configuration not stated),106,34% (inactive)
O=S(=O)(c1ccc2ccccc2c1)N(CC(O)CN1CCOCC1)c1ccccc1 (configuration not stated),105,-7.5% (inactive)
Cc1c(O)c(CN2CCCCC2)cc2c3c(c(=O)oc12)CCC3,130,-1.4% (inactive)
O=S(=O)(NCc1cccnc1)c1cccc2nsnc12,137,-80.9% (inactive)
Cc1cc(O)c(C(C)C)cc1N=C1CSC(=O)N1,98.6,-9% (inactive)
Cc1nc2sc(C#N)c(N)c2c2c1CCCC2,96.3,0.2% (inactive)
N#C/C(C(=O)N1CCOCC1)=C1/SC(Cc2ccccc2)C(=O)N1c1ccccc1 (configuration not stated),112,3.5% (inactive)
CN(CC(O)COc1ccc(OCC(O)CN(C)C2CCCCC2)cc1)C1CCCCC1 (configuration not stated),120,-149% (inactive)
Cn1c(=O)[nH]c(=O)c2c1nc(N(CCO)Cc1ccccc1)n2Cc1ccccc1Cl,109,-37.5% (inactive)
Cc1nn(-c2ccccc2)c2c1C(=O)NC(=O)C(C)(C)C2,120,-24.8% (inactive)
Cc1ccc(-n2ncc3c(N4CCN(c5ccccc5)CC4)ncnc32)c(C)c1,154,-27.8% (inactive)

# Assay: Primary imaging screen for DUSP6 inhibitors that restore phospho-Erk in transfected HeLa cells, chemical complementation (AID 609)
# Settings: HeLa MKP-3 transfected, phospho-Erk imaging KS statistic; measured here: cell density z-score; at 10 µM; cells stimulated with TPA for 15 min
row,Structure (SMILES),z-score
1,CCOC(=O)c1c(-c2cccs2)csc1NC(=O)CCCC(=O)O,0.00511
2,Fc1ccc(-c2cnc[nH]2)cc1,-1.11
3,CCOC(=O)c1[nH]c2ccc(Br)cc2c1NC(=O)CNC,-0.195
4,COc1ccc(C2(CN(C(C)=O)C(C)=O)CCCC2)cc1OC,-0.215
5,COc1ccccc1C1C(C#N)=C(N)Oc2cc(C)n(Cc3ccccn3)c(=O)c21 (configuration not stated),0.97
6,Cc1ccc(C(=O)/C=C/Nc2cccc(O)c2)cc1,-0.411
7,O=C(C1CC1(c1ccccc1)c1ccccc1)N1CCOCC1 (configuration not stated),0.0865
8,COC(=O)CNC(=O)c1c(C)cc(=O)oc1C,0.439
9,COc1ccc(CCn2c(=N)c(C(=O)NCc3ccco3)cc3c(=O)n4ccccc4nc32)cc1,0.843
10,Nc1nc(NC(=O)c2cccs2)nn1-c1ccccc1,-2.6
11,Cc1c(O)c(CN2CCCC(C)C2)cc2c3c(c(=O)oc12)CCC3 (configuration not stated),-0.479
12,COc1ccc(CCn2c(=N)c(C#N)cc3c(=O)n4ccccc4nc32)cc1,1.77
13,Cn1c(SCC(=O)N2CCOCC2)nnc1-c1cccc(NC(=O)c2ccccc2F)c1,-2.39
14,O=C(NC1CCS(=O)(=O)C1)c1c(NC(=O)C2COc3ccccc3O2)sc2c1CCCC2 (configuration not stated),0.65
15,COC(=O)C(NC(C)=O)(Nc1nc2ccc(S(C)(=O)=O)cc2s1)C(F)(F)F (configuration not stated),-0.876
16,COc1ccc2c(c1)C1(C)CC(C)(C)N2C(=O)N1c1ccccc1 (configuration not stated),0.165
17,CCCCCn1c2nc3ccccc3nc2c2c(=O)n(CC(C)C)cnc21,-0.357
18,Nc1nnnn1/N=C/c1ccccn1,1.54
19,Cc1nnc2n(-c3ccccc3)c(=O)c3c4c(sc3n12)CCCC4,-1.12
20,CCc1nc2sc3c(c2c(=O)o1)CCCC3,-0.371

row,Structure (SMILES),z-score
1,CCOC(=O)CNC(=O)Nc1ccccc1C(=O)OC,0.104
2,COc1ccc(C(=O)NCCCCCC(=O)O)cc1OC,-0.456
3,CCOC(=O)C1=C(CSc2nc(C)cc(C)c2C#N)OC(N)=C(C#N)C1c1cccs1 (configuration not stated),0.722
4,COc1cc(NC(=O)NC(C)(C(F)(F)F)C(F)(F)F)cc(OC)c1OC,0.222
5,COC(=O)C(NC(C)=O)(Nc1ccccn1)C(F)(F)F (configuration not stated),2.44
6,CC1(C)CNC(=O)c2sc(N3CCOCC3)nc2C1,-0.682
7,CCOC(=O)c1ccc(CC2S/C(=C(\C#N)C(C)=O)NC2=O)cc1 (configuration not stated),1.03
8,CC(=Nc1cccc(O)c1)c1sc2ccccc2c1O,0.824
9,COc1cccc(N2C(=O)C(O)=C(C(C)=O)C2c2ccc(OC)c(OC)c2)c1 (configuration not stated),-1.18
10,O=S(=O)(c1ccc2ccccc2c1)N(CC(O)CN1CCOCC1)c1ccccc1 (configuration not stated),0.984
11,Cc1c(O)c(CN2CCCCC2)cc2c3c(c(=O)oc12)CCC3,0.172
12,O=S(=O)(NCc1cccnc1)c1cccc2nsnc12,-0.856
13,Cc1cc(O)c(C(C)C)cc1N=C1CSC(=O)N1,0.698
14,Cc1nc2sc(C#N)c(N)c2c2c1CCCC2,-2.36
15,N#C/C(C(=O)N1CCOCC1)=C1/SC(Cc2ccccc2)C(=O)N1c1ccccc1 (configuration not stated),-1.65
16,CN(CC(O)COc1ccc(OCC(O)CN(C)C2CCCCC2)cc1)C1CCCCC1 (configuration not stated),-0.395
17,Cn1c(=O)[nH]c(=O)c2c1nc(N(CCO)Cc1ccccc1)n2Cc1ccccc1Cl,1.19
18,Cc1nn(-c2ccccc2)c2c1C(=O)NC(=O)C(C)(C)C2,0.866
19,Cc1ccc(-n2ncc3c(N4CCN(c5ccccc5)CC4)ncnc32)c(C)c1,-0.444
